These results are taken from PubChem BioAssay.

Each structure is given as a SMILES string. “And” between values parts separate entries of the source, which are not always exact repeats. Equal entries are not always repeated. The source made the active and inactive calls.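 How the source made its calls, unless noted: active means inhibition at or above 50% relative to wild type and mutant plate controls; inactive means inhibition below 50%.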

Test [1] can be described thus: inhibitors of TNFa-induced NFkB p65 translocation, primary screen, imaging, HUVEC, MLSMR starter and 10KST1 sets (AID 438;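 active means inhibition above 20% together with a positive visual image hit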;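 further: compound added about 3h40 before a 20 min TNFalpha stimulation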;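 on inhibition: signal is the nuclear over cytoplasmic p65 intensity ratio per well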). The note with it: HUVEC TNFa-induced p65 nuclear translocation; cell count: measured here: nuclei count (cytotoxicity indicator), at 2.08 µM; inhibition: at 2 µM, stronger effect = higher value, 0% TNFa-plus-vehicle, 100% no-TNFa wells.
Test [2] in a line: reduction of polyQ htt aggregates in cells – imaging, exon1htt(103Q)mCFP cells, high-content imaging, primary screen (AID 483;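 active means visual image review flags a hit and inhibition of aggregation exceeds 20%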;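 further: compound exposure lasted 3 days before fixation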;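 on nuclei count: percent of the per-plate median nuclei count of sample wells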). To be noted: exon1htt(103Q)mCFP cell line, aggregate imaging, at 2 µM; inhibition of aggregation: stronger effect = higher value; nuclei count: measured here: cell count, toxicity.
A short description of test [3]: endothelial E-selectin expression blockers – imaging, HUVEC, immunofluorescence, MLSMR starter and 10KST1 sets, primary screen (AID 487;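 active means visually confirmed hit in the image check and inhibition above 20%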;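 on inhibition: signal is fraction of cell area covered by stained E-selectin grains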;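 on nuclei count: 100% = median nuclei count of all wells on the same plate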). To be noted: HUVEC TNFalpha-induced E-selectin immunofluorescence imaging, at 2 µM; inhibition: stronger effect = higher value; nuclei count: measured here: cell number, toxicity.
A short description of test [4]: Primary imaging screen for DUSP6 inhibitors that restore phospho-Erk in transfected HeLa cells, chemical complementation (AID 609;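 active means compounds giving at least 50% inhibition in the cell-based MKP-3 phosphatase rescue imaging test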;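 on inhibition: phospho-Erk level distribution per well compared with pooled transfected vehicle control wells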). The note with it: HeLa MKP-3 transfected, phospho-Erk imaging KS statistic, at 10 µM, cells stimulated with TPA for 15 min.
Test [5] concerns the target Dual specificity protein phosphatase 6 (Homo sapiens) (UniProt Q16828). The description is as above. The note with it: HeLa MKP-3 transfected, phospho-Erk imaging KS statistic; at 10 µM; stronger effect = higher value; cells stimulated with TPA for 15 min.
The target in test [6] is Voltage-gated potassium channel subunit beta-2 (Rattus norvegicus) (UniProt P62483). In words: inhibitors of rat Kvbeta2 reductase activity – biochemical, NADPH fluorescence, primary screen (AID 622;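 active means fluorescence slope higher than the sample average by over 3 SD, cut at about -0.22 in these data, passing the limit was not always enough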;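 further: slope of raw intensity against log time taken from 70 to 1610 s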). The note with it: recombinant KvBeta, 4-cyanobenzaldehyde reduction, at 10 µM, stronger effect = higher value.
The target is the same in test [7]. In words: enhancers of rat Kvbeta2 NADPH turnover – biochemical, NADPH fluorescence, primary screen (AID 623;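 active means NADPH fluorescence slope more negative than the mean of all samples by about 3 SD, 99.7% confidence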;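 further: fluorescence intensity change per second fitted from 20 to 320 s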). The note with it: Recombinant KvBeta, NADPH fluorescence decrease slope, 10 min; at 10 µM; stronger effect = lower value.
Test [8] has as its target Muscarinic acetylcholine receptor M4 (Homo sapiens) (UniProt P08173). In words: M4-linked GIRK flux change, two-sided – cell-based, HEK293 M4/GIRK, thallium flux, BTC-AM, M4 allosteric agonist project, primary screen (AID 625;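 active means fluorescence slope after compound addition differing from the mean of all tested samples at 99.7% confidence, mostly higher but some lower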;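 further: thallium influx through GIRK channels coupled to M4 in HEK293 cells with BTC-AM dye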). The note with it: at 10 µM, actives lie on both sides.
The nature of test [9]: inhibitors of larval lipid processing in zebrafish, primary screen, whole organism, PED6 fluorescence, gall bladder and intestine (AID 686;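 active means a full or partial loss of lipid-probe fluorescence in the fish gall bladder, intestine or both, judged by eye; inactive means no fluorescence loss, or compound toxic to the fish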;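 further: larvae 5 to 7 days old with five fish per well; signal comes from phospholipase A2 cleavage of quenched PED6 carried via bile; overnight exposure to compound and PED6 before scoring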). The note with it: Zebrafish larvae PED6 lipid processing, fluorescence scoring; screened at 20 µM (by protocol).
The nature of test [10]: loss of swimming-algae plug formation – whole organism, Chlamydomonas reinhardtii, WT vs cilia-less mutant, absorbance, 96-well, primary screen (AID 463189).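 Further: 0% = wild type cc124 cells in DMSO and 100% = ciliumless bld1 mutant cells.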 To be noted: Chlamydomonas reinhardtii gravitaxis, OD600 absorbance, 2 days; at 10 µM; stronger effect = higher value.
A short description of test [11]: blockers of RIG-like receptor reporter activation – cell-based, Sendai virus stimulus, luciferase, 10K MLSCN set, TLR/RLR signaling modifier project, primary screen (AID 602276;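 active means inhibition at or above 50% at 10 µM; inactive means inhibition below 50%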;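 further: firefly luciferase from ISG56 promoter only with Renilla not read in this screen; 0% = Sendai virus plus DMSO and 100% = medium plus DMSO without virus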). The note with it: HEK293 RL24 IRF3 luciferase reporter, at 10 µM, stronger effect = higher value. Background: A reporter such as luciferase makes a cellular process visible.
Test [12] can be described thus: TLR3 IRF3 reporter activation blockers – cell-based, poly I:C stimulus, luciferase, 10K MLSCN set, primary screen (AID 602277;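 active means inhibition of the reporter signal at or above 50%; inactive means inhibition below 50%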). The note with it: HEK293-TLR3 RL24 IRF3 luciferase reporter, at 10 µM, stronger effect = higher value.
The mark [13] stands for this setting: measured here: cell density z-score.
[14] abbreviates: measured here: nuclear c-Myc green intensity z-score.
Setting [15] is: measured here: nuclear pErk red intensity z-score, stronger effect = higher value.

Voltage-gated potassium channel subunit beta-2 (Rattus norvegicus), sequence (P62483 whole entry, looked up): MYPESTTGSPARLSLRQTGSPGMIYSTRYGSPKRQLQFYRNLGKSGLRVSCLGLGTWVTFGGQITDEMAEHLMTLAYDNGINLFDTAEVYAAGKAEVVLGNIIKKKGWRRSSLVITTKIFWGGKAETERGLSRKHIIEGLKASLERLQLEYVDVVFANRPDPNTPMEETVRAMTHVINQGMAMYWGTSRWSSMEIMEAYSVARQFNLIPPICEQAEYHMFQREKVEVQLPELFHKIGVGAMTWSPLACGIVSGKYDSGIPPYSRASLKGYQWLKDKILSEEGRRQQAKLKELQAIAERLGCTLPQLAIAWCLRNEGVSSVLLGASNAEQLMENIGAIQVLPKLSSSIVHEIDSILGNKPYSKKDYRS
Dual specificity protein phosphatase 6 (Homo sapiens), sequence (Q16828 whole entry, looked up): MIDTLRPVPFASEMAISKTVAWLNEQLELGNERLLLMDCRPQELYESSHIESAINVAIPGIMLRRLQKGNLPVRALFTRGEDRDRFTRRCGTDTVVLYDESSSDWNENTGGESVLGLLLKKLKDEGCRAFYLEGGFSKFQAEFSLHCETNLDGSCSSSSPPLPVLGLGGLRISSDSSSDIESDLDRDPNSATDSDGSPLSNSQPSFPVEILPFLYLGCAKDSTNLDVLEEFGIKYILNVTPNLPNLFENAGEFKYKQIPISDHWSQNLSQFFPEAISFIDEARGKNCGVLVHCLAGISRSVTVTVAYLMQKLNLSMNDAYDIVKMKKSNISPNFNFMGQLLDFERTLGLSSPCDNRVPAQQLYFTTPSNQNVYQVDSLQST
Muscarinic acetylcholine receptor M4 (Homo sapiens), sequence (P08173 whole entry, looked up): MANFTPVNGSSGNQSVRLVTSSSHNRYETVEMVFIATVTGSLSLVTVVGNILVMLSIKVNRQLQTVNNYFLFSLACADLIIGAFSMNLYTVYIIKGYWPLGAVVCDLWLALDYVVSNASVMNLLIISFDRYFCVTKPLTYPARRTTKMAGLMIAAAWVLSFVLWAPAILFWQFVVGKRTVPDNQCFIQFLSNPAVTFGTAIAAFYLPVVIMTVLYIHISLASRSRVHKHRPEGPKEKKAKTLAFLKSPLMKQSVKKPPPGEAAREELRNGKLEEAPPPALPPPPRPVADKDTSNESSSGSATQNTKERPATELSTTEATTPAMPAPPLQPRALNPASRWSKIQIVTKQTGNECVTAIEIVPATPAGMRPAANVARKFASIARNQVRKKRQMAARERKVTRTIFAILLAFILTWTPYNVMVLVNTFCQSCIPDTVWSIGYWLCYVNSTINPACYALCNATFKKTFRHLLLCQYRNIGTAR

Regarding `CCCCOc1ccccc1C(=O)NCCCC(=O)O`, in test [1], the cell count worked out at 531. For the same molecule, the inhibition in test [1] is -3.8% (inactive); in [3], -66.7% (inactive); in test [5], -6.59% (inactive); in test [10], 20.4% (inactive); in [11] it was 12.9% (inactive); in [12] it was 17.2% (inactive). Further, the inhibition of aggregation in test [2] was -44.1% (inactive). For the same molecule, the values for the nuclei count in test [2] and in [3] were 119% and 134%, respectively. In addition, the results for the z-score in [4] (setting [13]), in [4] (setting [14]) and in test [4] (setting [15]) were -0.714, 1.18 and 1.54, respectively. The fluorescence slope in test [6] is -0.439 (inactive); in test [8], 0.00573 (inactive). Also, the NADPH fluorescence slope in test [7] was -0.000111 (inactive). Also, the outcome in test [9] is “active; weak signal in gallbladder and intestine”.

Consider `CCOc1c(C)cc2[nH]c(CCC(=O)O)nc2c1C`, for which the cell count in test [1] is 445. Also, the inhibition in [1] was 0.7% (inactive); in [3], -40.3% (inactive); in [5], 7.42% (inactive); in [10], 21.6% (inactive); in test [11], 8.15% (inactive); in test [12] it was 8.77% (inactive). In addition, the inhibition of aggregation in test [2] is 8.3% (inactive). Also, the nuclei count stood at 97.7% in test [2] and 116% in test [3]. Further, the z-score in [4] (setting [13]) is 1.23; in test [4] (setting [14]), -1.62; in [4] (setting [15]), -1.73. The results for the fluorescence slope in test [6] and in [8] were -0.491 (inactive) and 0.00428 (inactive), respectively. Besides, in test [7], the NADPH fluorescence slope was -3.6e-05 (inactive). For the same molecule, the outcome in test [9] was inactive.

On to `COC(=O)C(NC(C)=O)(Nc1nc2ccc(S(C)(=O)=O)cc2s1)C(F)(F)F` (stereo not drawn), for which the cell count in test [1] amounted to 473. Further, the inhibition in test [1] is -7.9% (inactive); in test [3] it was -30.1% (inactive); in test [5], 7.42% (inactive); in [10], -13% (inactive); in test [11] it was -0.421% (inactive); in test [12], 13.8% (inactive). The inhibition of aggregation in test [2] is 3.4% (inactive). In addition, the nuclei count in test [2] stood at 102%; in test [3], 97.4%. Besides, the z-score in test [4] (setting [13]) is -0.876; in [4] (setting [14]), 0.631; in [4] (setting [15]) it was 0.313. Further, the figures for the fluorescence slope in test [6] and in [8] were -0.51 (inactive) and 0.00507 (inactive), respectively. In test [7], the NADPH fluorescence slope is -1e-05 (inactive). The molecule was called inactive in test [9].

Regarding `Cn1c(=O)c2c(nc(Br)n2CCSc2ncccn2)n(C)c1=O`, the cell count in [1] was 606. The inhibition in test [1] is -12.8% (inactive); in [3], -13.4% (inactive); in test [5], 21.4% (inactive); in test [10] it was 36.1% (inactive); in test [11], 5.45% (inactive); in test [12], 6.81% (inactive). Also, the inhibition of aggregation in test [2] was 5.2% (inactive). Further, the nuclei count in test [2] amounted to 103%; in [3], 150%. For the same molecule, the z-score is 0.427 in [4] (setting [13]), -0.0194 in [4] (setting [14]) and -1.04 in test [4] (setting [15]). The results for the fluorescence slope in [6] and in [8] were -0.364 (inactive) and 0.00613 (inactive), respectively. Moreover, the NADPH fluorescence slope in test [7] is -1.4e-05 (inactive). For the same molecule, in [9], the molecule was classed as inactive.

Take `CC(=Nc1cccc(O)c1)c1sc2ccccc2c1O`: the cell count in test [1] worked out at 745. Also, the inhibition in test [1] is -2.4% (inactive); in test [3], -0.7% (inactive); in test [5], 13.2% (inactive); in test [10], -2.68% (inactive); in [11], -6% (inactive); in [12], 76.3% (active). Moreover, in test [2], the inhibition of aggregation is -13% (inactive). In addition, the figures for the nuclei count in test [2] and in test [3] were 96.4% and 123%, respectively. Moreover, the z-score in test [4] (setting [13]) was 0.824; in [4] (setting [14]), 0.631; in [4] (setting [15]), -1.52. For the same molecule, the fluorescence slope was -0.303 (inactive) in test [6] and 0.0088 (inactive) in test [8]. In addition, in test [7], the NADPH fluorescence slope was -6.7e-05 (inactive). Besides, the outcome in test [9] is “inactive; toxic”.

Consider `COc1ccc(C2(CN(C(C)=O)C(C)=O)CCCC2)cc1OC`, for which the cell count in [1] turned out to be 676. Moreover, the inhibition in test [1] was -6.2% (inactive); in test [3] it was -28.3% (inactive); in test [5] it was 1.98% (inactive); in test [10], -15.3% (inactive); in test [11], 1.22% (inactive); in [12], 7.89% (inactive). In test [2], the inhibition of aggregation is 6.8% (inactive). The nuclei count in [2] was found to be 109%; in [3], 139%. Further, the z-score in [4] (setting [13]) was -0.215; in [4] (setting [14]) it was 1.01; in test [4] (setting [15]), -1.44. Moreover, the fluorescence slope was -0.504 (inactive) in test [6] and 0.00396 (inactive) in [8]. The NADPH fluorescence slope in test [7] was -6.2e-05 (inactive). Moreover, in [9], the result was inactive.

In the case of `CC(CCc1ccccc1)NCC(O)c1ccc(O)c(C(N)=O)c1` (stereo not drawn), the cell count in test [1] worked out at 612. For the same molecule, the inhibition in test [1] was -8.1% (inactive); in test [3] it was -7.9% (inactive); in [5] it was 13.3% (inactive); in test [10], 10.1% (inactive) and -0.75% (inactive); in [11] it was -17.5% (inactive); in test [12], 5.32% (inactive). For the same molecule, the inhibition of aggregation in test [2] was -15.6% (inactive). Besides, the nuclei count in test [2] turned out to be 103%; in [3], 107%. The z-score in [4] (setting [13]) is 0.375; in test [4] (setting [14]), -0.198; in test [4] (setting [15]), -0.807. The figures for the fluorescence slope in test [6] and in test [8] were -0.442 (inactive) and 0.00425 (inactive), respectively. The NADPH fluorescence slope in test [7] was 2.9e-05 (inactive). In [9], the molecule was classed as inactive.

On to `Cc1nnc2n(-c3ccccc3)c(=O)c3c4c(sc3n12)CCCC4`, for which, in test [1], the cell count was 661. The inhibition in [1] is -4.7% (inactive); in [3], -54% (inactive); in test [5] it was -3.95% (inactive); in test [10], 24.9% (inactive); in test [11], -14.4% (inactive); in [12], -35.5% (inactive). Also, the inhibition of aggregation in [2] is 8% (inactive). Also, the nuclei count in test [2] worked out at 95.5%; in test [3], 122%. The results for the z-score in test [4] (setting [13]), in test [4] (setting [14]) and in [4] (setting [15]) were -1.12, -0.18 and 0.377, respectively. For the same molecule, the fluorescence slope is -0.468 (inactive) in test [6] and 0.00446 (inactive) in test [8]. Moreover, the NADPH fluorescence slope in test [7] was -0.000128 (inactive). Further, the molecule was classed as inactive in test [9].

As to `CCOC(=O)CNC(=O)Nc1ccccc1C(=O)OC`, in [1], the cell count worked out at 676. In addition, the inhibition is -2.9% (inactive) in test [1]; 15.4% (inactive) in [3]; -7.67% (inactive) in test [5]; -5.32% (inactive) in test [10]; 10.2% (inactive) in test [11]; 18.3% (inactive) in test [12]. The inhibition of aggregation in [2] was -5.8% (inactive). The values for the nuclei count in test [2] and in [3] were 83.8% and 119%, respectively. In addition, the z-score in test [4] (setting [13]) is 0.104; in test [4] (setting [14]), 0.241; in test [4] (setting [15]), -0.382. Also, the fluorescence slope in test [6] was -0.507 (inactive); in test [8] it was 0.00626 (inactive). The NADPH fluorescence slope in test [7] is -0.000189 (active). Moreover, in test [9], the call was inactive.

By inhibition is commonly meant the change of the read-out against control, counted positive when it falls.
